Drawing on paper PMC7862700, “An all-to-all approach to the identification of sequence-specific readers for epigenetic DNA modifications on cytosine”, this text covers binding signal for seven sequences.

Assay in all cases: DAPPL (digital affinity profiling via proximity ligation, sequencing); 10 mM Tris-HCl pH 7.5, 50 mM NaCl, 1 mM DTT, 4% glycerol, room temperature, 30 min; GST-TFs on glutathione beads, 16-mer random dsDNA library, 0.1% formaldehyde crosslink after washing; high values mean tight binding
Settings in all cases: protein: recombinant; tags: N-terminal GST; dsDNA, one strand shown

Test [1] concerns the target T1, ERF (Homo sapiens, UniProt P50548 1-548).
T1 sequence: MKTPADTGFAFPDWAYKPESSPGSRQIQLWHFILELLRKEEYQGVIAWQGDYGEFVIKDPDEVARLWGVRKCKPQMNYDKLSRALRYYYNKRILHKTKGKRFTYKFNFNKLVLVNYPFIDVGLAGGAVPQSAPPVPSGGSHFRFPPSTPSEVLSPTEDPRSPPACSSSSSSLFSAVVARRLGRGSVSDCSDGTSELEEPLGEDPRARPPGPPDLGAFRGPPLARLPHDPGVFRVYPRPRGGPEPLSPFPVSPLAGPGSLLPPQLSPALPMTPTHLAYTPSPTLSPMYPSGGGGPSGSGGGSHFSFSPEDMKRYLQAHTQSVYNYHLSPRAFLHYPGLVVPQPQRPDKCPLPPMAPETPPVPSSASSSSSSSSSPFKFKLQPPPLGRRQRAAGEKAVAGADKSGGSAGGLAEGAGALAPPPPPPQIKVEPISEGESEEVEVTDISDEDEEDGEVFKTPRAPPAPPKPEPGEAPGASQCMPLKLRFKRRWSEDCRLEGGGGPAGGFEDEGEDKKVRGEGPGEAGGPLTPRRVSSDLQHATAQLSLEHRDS
In a few lines:
(§1)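 Sequencing on an Illumina NextSeq500 followed washing, crosslinking with 0.1% formaldehyde, proximity ligation (BsaI/T4 ligase, 1 h, 37 °C) and PCR amplification of pools that had been incubated for 30 min at room temperature with 200 nmole of a random double-stranded 16-mer DNA library in Tris/NaCl/DTT/glycerol buffer. Each pool held DNA-barcoded human transcription factors, expressed in yeast as GST fusions and captured on glutathione beads, plus a tag-only sample. Binding signal is a hexamer's read frequency for a factor divided by its frequency in the tag-only sample.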

The target of test [2] is T2, ETV3L (Homo sapiens, UniProt Q6ZN32 1-361).
T2 sequence: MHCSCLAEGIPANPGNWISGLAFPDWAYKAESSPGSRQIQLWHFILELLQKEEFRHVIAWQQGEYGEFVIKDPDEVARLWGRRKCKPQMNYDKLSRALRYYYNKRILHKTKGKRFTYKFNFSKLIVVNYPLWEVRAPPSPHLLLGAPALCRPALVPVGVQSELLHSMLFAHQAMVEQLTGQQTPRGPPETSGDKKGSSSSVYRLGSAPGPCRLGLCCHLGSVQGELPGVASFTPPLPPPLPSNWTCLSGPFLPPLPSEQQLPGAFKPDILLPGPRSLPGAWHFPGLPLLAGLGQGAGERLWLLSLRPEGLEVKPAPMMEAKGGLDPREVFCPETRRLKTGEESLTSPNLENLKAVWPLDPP
In short, it runs like this: as §1

Test [3] concerns the target T3, ETS2 (Homo sapiens, UniProt P15036 1-469).
T3 sequence: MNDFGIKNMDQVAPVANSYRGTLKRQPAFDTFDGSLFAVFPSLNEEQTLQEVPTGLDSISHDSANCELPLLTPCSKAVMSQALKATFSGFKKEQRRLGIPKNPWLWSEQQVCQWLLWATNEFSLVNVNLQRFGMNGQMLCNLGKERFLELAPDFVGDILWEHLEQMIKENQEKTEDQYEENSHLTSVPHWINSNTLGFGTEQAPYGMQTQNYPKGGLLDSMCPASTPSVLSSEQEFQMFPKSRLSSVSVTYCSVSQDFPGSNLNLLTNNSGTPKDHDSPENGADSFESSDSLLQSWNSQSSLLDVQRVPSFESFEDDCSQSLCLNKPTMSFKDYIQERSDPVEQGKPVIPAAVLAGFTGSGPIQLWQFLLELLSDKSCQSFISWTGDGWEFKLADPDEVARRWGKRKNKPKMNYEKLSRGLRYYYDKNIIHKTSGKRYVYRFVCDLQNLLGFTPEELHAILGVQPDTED
In a few lines: as §1

Test [4] addresses T4, SPDEF (Homo sapiens, UniProt O95238 1-335).
T4 sequence: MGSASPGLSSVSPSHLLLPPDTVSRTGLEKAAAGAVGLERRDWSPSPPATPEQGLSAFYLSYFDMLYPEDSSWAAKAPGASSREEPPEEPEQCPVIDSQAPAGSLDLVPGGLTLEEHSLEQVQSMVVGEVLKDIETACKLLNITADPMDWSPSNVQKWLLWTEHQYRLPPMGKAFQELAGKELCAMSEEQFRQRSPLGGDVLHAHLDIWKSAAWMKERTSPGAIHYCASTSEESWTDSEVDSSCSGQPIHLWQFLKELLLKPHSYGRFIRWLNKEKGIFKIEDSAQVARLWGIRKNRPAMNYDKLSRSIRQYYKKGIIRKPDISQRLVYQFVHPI
In a few lines:
as §1

Test [5] deals with T5, ETV7 (Homo sapiens, UniProt Q9Y603 1-341).
T5 sequence: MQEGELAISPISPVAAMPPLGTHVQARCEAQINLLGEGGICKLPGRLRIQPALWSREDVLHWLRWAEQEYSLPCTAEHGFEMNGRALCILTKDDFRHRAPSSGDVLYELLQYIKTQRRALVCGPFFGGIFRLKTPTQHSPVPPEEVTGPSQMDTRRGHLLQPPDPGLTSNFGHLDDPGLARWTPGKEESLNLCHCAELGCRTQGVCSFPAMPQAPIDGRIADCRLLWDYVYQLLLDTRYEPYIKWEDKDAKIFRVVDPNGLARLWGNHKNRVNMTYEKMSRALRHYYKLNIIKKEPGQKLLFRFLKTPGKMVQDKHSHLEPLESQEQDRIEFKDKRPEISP
In a few lines:
as §1

The target in test [6] is T6, ELF5 (Homo sapiens, UniProt Q9UKW6-2 1-255).
T6 sequence: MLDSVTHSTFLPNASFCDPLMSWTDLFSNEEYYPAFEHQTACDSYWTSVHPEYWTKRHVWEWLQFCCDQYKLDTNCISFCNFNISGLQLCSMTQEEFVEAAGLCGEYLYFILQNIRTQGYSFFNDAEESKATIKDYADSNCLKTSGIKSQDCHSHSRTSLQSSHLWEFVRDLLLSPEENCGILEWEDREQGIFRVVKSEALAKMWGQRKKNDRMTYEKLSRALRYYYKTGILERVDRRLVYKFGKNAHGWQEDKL
In a few lines:
as §1

For test [7], the target named is T7, ETV3 (Homo sapiens, UniProt P41162-2 1-143).
T7 sequence: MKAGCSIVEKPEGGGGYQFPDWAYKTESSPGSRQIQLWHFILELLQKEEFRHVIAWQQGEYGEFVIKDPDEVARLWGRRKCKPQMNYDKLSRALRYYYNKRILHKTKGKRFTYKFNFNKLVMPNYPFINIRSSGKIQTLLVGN
In short, it runs like this:
as §1

The target of test [8] is ETV6 (Homo sapiens, UniProt P41212 1-452). In a few lines:
as §1

Sequence of ETV6 (P41212 whole entry): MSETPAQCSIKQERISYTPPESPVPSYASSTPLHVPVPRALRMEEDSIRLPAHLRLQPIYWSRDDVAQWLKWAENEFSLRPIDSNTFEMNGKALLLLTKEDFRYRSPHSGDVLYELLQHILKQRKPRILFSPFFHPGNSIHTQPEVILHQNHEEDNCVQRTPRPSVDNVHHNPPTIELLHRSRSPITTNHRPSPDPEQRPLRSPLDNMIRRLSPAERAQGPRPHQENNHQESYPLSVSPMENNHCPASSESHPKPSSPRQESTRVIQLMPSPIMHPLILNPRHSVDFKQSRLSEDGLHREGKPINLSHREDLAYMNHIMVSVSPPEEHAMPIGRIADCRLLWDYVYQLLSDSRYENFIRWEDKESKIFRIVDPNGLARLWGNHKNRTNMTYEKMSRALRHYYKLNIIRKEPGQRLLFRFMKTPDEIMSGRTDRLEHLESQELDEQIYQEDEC

As for TGTATC, the binding signal in test [1] is 1.39 fold enrichment (6-mer frequency, TF over GST control); in test [2], 1.28 fold enrichment (6-mer frequency, TF over GST control); in test [3] it was 1.42 fold enrichment (6-mer frequency, TF over GST control); in test [4], 1.89 fold enrichment (6-mer frequency, TF over GST control); in test [5] it was 1.31 fold enrichment (6-mer frequency, TF over GST control); in test [6], 1.51 fold enrichment (6-mer frequency, TF over GST control). The binding signal in test [7] was 1.54 fold enrichment (6-mer frequency, TF over GST control); in test [8] it was 1.36 fold enrichment (6-mer frequency, TF over GST control).

ATTAAC: the binding signal in test [1] was 1.26 fold enrichment (6-mer frequency, TF over GST control); in test [2] it was 1.31 fold enrichment (6-mer frequency, TF over GST control); in test [3], 1.27 fold enrichment (6-mer frequency, TF over GST control); in test [4], 1.26 fold enrichment (6-mer frequency, TF over GST control); in test [5] it was 1.24 fold enrichment (6-mer frequency, TF over GST control); in test [6], 1.23 fold enrichment (6-mer frequency, TF over GST control). Further, the binding signal in test [7] is 1.26 fold enrichment (6-mer frequency, TF over GST control); in test [8], 1.22 fold enrichment (6-mer frequency, TF over GST control).

Turning to GTGCTC, the binding signal in test [1] was 1.28 fold enrichment (6-mer frequency, TF over GST control); in test [2] it was 1.19 fold enrichment (6-mer frequency, TF over GST control); in test [3], 1.26 fold enrichment (6-mer frequency, TF over GST control); in test [4], 1.05 fold enrichment (6-mer frequency, TF over GST control); in test [5], 1.25 fold enrichment (6-mer frequency, TF over GST control); in test [6] it was 1.22 fold enrichment (6-mer frequency, TF over GST control). Besides, the binding signal in test [7] is 1.25 fold enrichment (6-mer frequency, TF over GST control); in test [8], 1.32 fold enrichment (6-mer frequency, TF over GST control).

As to CACCTT, the binding signal in test [1] is 1.33 fold enrichment (6-mer frequency, TF over GST control); in test [2] it was 1.14 fold enrichment (6-mer frequency, TF over GST control); in test [3], 1.24 fold enrichment (6-mer frequency, TF over GST control); in test [4] it was 1.31 fold enrichment (6-mer frequency, TF over GST control); in test [5], 1.12 fold enrichment (6-mer frequency, TF over GST control); in test [6], 1.21 fold enrichment (6-mer frequency, TF over GST control). In addition, the binding signal was 1.31 fold enrichment (6-mer frequency, TF over GST control) in test [7] and 1.25 fold enrichment (6-mer frequency, TF over GST control) in test [8].

Turning to TTGCGC, the binding signal in test [1] is 1.28 fold enrichment (6-mer frequency, TF over GST control); in test [2], 1.13 fold enrichment (6-mer frequency, TF over GST control); in test [3], 1.16 fold enrichment (6-mer frequency, TF over GST control); in test [4] it was 1.06 fold enrichment (6-mer frequency, TF over GST control); in test [5], 1.12 fold enrichment (6-mer frequency, TF over GST control); in test [6], 1.03 fold enrichment (6-mer frequency, TF over GST control). Further, the binding signal was 1.07 fold enrichment (6-mer frequency, TF over GST control) in test [7] and 1.06 fold enrichment (6-mer frequency, TF over GST control) in test [8].

For the sequence GAATCC, the binding signal was 1.12 fold enrichment (6-mer frequency, TF over GST control) in test [1]; 1.11 fold enrichment (6-mer frequency, TF over GST control) in test [2]; 1.13 fold enrichment (6-mer frequency, TF over GST control) in test [3]; 1.54 fold enrichment (6-mer frequency, TF over GST control) in test [4]; 1.18 fold enrichment (6-mer frequency, TF over GST control) in test [5]; 1.03 fold enrichment (6-mer frequency, TF over GST control) in test [6]. The binding signal in test [7] is 1.14 fold enrichment (6-mer frequency, TF over GST control); in test [8], 1.08 fold enrichment (6-mer frequency, TF over GST control).

Turning to GCTATG, the binding signal is 1.26 fold enrichment (6-mer frequency, TF over GST control) in test [1]; 1.16 fold enrichment (6-mer frequency, TF over GST control) in test [2]; 1.26 fold enrichment (6-mer frequency, TF over GST control) in test [3]; 1.23 fold enrichment (6-mer frequency, TF over GST control) in test [4]; 1.3 fold enrichment (6-mer frequency, TF over GST control) in test [5]; 1.14 fold enrichment (6-mer frequency, TF over GST control) in test [6]. The binding signal is 1.23 fold enrichment (6-mer frequency, TF over GST control) in test [7] and 1.1 fold enrichment (6-mer frequency, TF over GST control) in test [8].
